Shown are actives, neighbours in structure and some others; about 2.9% of the full set was active somewhere.
PAFAH1B3 inh: PAFAH1B3 (human) inhibition | recombinant PAFAH1B3, FP-rhodamine probe, fluorescence polarization | inhibition, % at 3.39 µM | hit rate 0.28% among 340,000;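 active = inhibition above the screen-wide average of all tested compounds plus 3 SD, cut at about 25% in these data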;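 note: 0% = enzyme with DMSO only and 100% = wells lacking PAFAH1B3 protein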
Target sequence (Q15102 whole entry, looked up): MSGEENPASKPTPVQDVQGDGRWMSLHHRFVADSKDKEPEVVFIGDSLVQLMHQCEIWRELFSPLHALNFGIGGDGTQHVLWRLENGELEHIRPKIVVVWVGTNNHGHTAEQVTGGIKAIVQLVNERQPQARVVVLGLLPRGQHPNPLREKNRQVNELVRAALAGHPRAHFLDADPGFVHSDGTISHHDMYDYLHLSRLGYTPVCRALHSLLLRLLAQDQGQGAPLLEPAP
LYPLA2 inh: LYPLA2 (human) inhibition in PME1 counter-screen. O95372. recombinant LYPLA2, FP-Rh probe fluorescence polarization. inhibition, % at 5.9 µM. hit rate 0.38% among 320,000;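 active = inhibition above the screen-wide mean plus 3 SD, limit set per campaign, cut at about 26% in these data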;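 note: 0% = LYPLA2 with DMSO and 100% = wells lacking LYPLA2 enzyme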
Target sequence (O95372 whole entry, looked up): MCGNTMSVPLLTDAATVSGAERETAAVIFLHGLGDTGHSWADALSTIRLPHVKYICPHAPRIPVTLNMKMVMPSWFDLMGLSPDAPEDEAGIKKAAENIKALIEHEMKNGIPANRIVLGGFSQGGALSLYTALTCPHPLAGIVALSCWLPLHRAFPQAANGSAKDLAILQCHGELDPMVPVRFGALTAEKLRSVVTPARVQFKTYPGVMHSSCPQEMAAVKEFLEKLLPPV
PAFAH1B2 FP inh: PAFAH1B2 (human) inhibition | inhibition, % at 3.39 µM | recombinant PAFAH1B2, FP-rhodamine activity probe, fluorescence polarization | P68402 | hit rate 1.2% among 340,000;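 active = inhibition above the mean of all tested compounds plus 3 SD, cut at about 24% in these data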;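 note: 0% = enzyme with DMSO and 100% = wells lacking PAFAH1B2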
pPAFAH inh: inhibitors of human plasma PAF acetylhydrolase (pPAFAH) | hit rate 1.5% among 330,000 | recombinant pPAFAH, FP-rhodamine probe fluorescence polarization | Q13093 | inhibition, % at 3.39 µM;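 active = inhibition above the mean inhibition across the screen plus 3 SD, cut at about 25% in these data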;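 note: inhibitors block binding of the rhodamine activity-based probe so polarization drops; 0% = enzyme with DMSO and 100% = wells lacking pPAFAH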
LYPLA1 inh: LYPLA1 (human) inhibition in PME1 counter-screen. inhibition, % at 5.9 µM. O75608. hit rate 0.16% among 320,000. recombinant LYPLA1, FP-Rh probe fluorescence polarization;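 active = inhibition above the mean of all tested compounds plus 3 SD, set per campaign, cut at about 14% in these data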;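 note: inhibitors block serine hydrolase probe labeling of LYPLA1 so polarization falls; 0% = enzyme with DMSO and 100% = wells lacking LYPLA1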
Target sequence (O75608 whole entry, looked up): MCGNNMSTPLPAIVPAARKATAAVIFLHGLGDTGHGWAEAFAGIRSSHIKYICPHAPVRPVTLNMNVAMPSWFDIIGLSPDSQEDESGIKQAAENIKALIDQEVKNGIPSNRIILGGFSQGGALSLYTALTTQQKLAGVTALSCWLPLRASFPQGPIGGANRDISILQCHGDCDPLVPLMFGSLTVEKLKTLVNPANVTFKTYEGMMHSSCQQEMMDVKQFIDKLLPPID
PAFAH2 FP inh: PAFAH2 (human) inhibition | Q99487 | recombinant PAFAH2, FP-rhodamine activity probe, fluorescence polarization | inhibition, % at 3.39 µM | hit rate 0.99% among 340,000;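 active = inhibition above the mean over all tested compounds plus 3 SD, cut at about 30% in these data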;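 note: inhibitors block probe labeling of enzyme so polarization drops; 0% = enzyme with DMSO and 100% = wells lacking PAFAH2 protein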
An asterisk follows results filed as active.

How did C=CCSc1n[nH]c2nc3c(c(=O)n12)C1(CCCC1)Cc1ccccc1-3 do in these assays?
PAFAH1B3 inh: -0.1; LYPLA2 inh: -2.8; PAFAH1B2 FP inh: 44.1*; pPAFAH inh: 5.8; LYPLA1 inh: -4.9; PAFAH2 FP inh: 9.4

Results for C=CCn1c(-c2cccn(Cc3ccc(Cl)cc3Cl)c2=O)n[nH]c1=S ?
PAFAH1B3 inh: 5.1; LYPLA2 inh: -1.9; PAFAH1B2 FP inh: 29.1*; pPAFAH inh: -6.1; LYPLA1 inh: -0.8; PAFAH2 FP inh: 2.2

How did O=S(=O)(Nc1ccncc1Cl)c1ccc2ccccc2c1 do in these assays?
PAFAH1B3 inh: 3.6; LYPLA2 inh: 14.9; PAFAH1B2 FP inh: 1.3; pPAFAH inh: 3.0; LYPLA1 inh: 6.0; PAFAH2 FP inh: 0.6

How did CN(C)CCN(C(=O)c1ccc(S(=O)(=O)N(C)CC2CCCO2)cc1)c1nc2cc3c(cc2s1)OCO3 (stereo unspecified) do in these assays?
PAFAH1B3 inh: 11.2; LYPLA2 inh: -2.7; PAFAH1B2 FP inh: -2.8; pPAFAH inh: 0.0; LYPLA1 inh: 0.1; PAFAH2 FP inh: -1.1

How did O=C(CN1c2ccccc2Sc2ccccc21)N/N=C/c1ccc(Cl)cc1Cl do in these assays?
PAFAH1B3 inh: 13.0; LYPLA2 inh: 0.6; PAFAH1B2 FP inh: -3.9; pPAFAH inh: 0.6; LYPLA1 inh: 4.6; PAFAH2 FP inh: 4.0

Results for C#CCOCCOCCOCCNc1nc(N2CCN(C(=O)CCCCCCCCCCNC(=O)[C@H]([C@@H](C)CC)n3cc(CCCCN=C(N)N)nn3)CC2)nc(N2CCN(C(=O)CCCCCCCCCCNC(=O)[C@H](CO)n3cc(CCCCCN)nn3)CC2)n1 ?
PAFAH1B3 inh: -5.9; LYPLA2 inh: 8.3; PAFAH1B2 FP inh: -0.5; pPAFAH inh: 2.4; LYPLA1 inh: -5.8; PAFAH2 FP inh: -0.3

Results for COc1ccc(OC)c(Nc2nc(-c3sc(C)nc3C)cs2)c1 ?
PAFAH1B3 inh: 5.5; LYPLA2 inh: 0.8; PAFAH1B2 FP inh: 1.7; pPAFAH inh: 32.6*; LYPLA1 inh: -1.5; PAFAH2 FP inh: 6.5

What do the screens show for `Cc1ccc(-n2c(CCC(=O)O)ccc2-c2cccs2)cc1C`?
PAFAH1B3 inh: 7.6; LYPLA2 inh: -5.9; PAFAH1B2 FP inh: 6.3; pPAFAH inh: 29.4*; LYPLA1 inh: -0.9; PAFAH2 FP inh: 10.0

Results for CCCCn1c(NC(=O)CC)c(C#N)c2nc3ccccc3nc21 ?
PAFAH1B3 inh: -6.5; LYPLA2 inh: -2.8; PAFAH1B2 FP inh: 8.2; pPAFAH inh: 0.6; LYPLA1 inh: -0.7; PAFAH2 FP inh: -9.8

What do the screens show for `CCOC(=O)N1CCN(C(=O)c2ccc3nc(SCc4ccc(F)cc4)n(C)c3c2)CC1`?
PAFAH1B3 inh: -5.9; LYPLA2 inh: 28.2*; PAFAH1B2 FP inh: -1.6; pPAFAH inh: -7.3; LYPLA1 inh: -27.9; PAFAH2 FP inh: -1.4

How did CN1CCN(C(=O)c2ccccc2NC(=O)CCN2C(=O)c3ccccc3C2=O)CC1 do in these assays?
PAFAH1B3 inh: 1.6; LYPLA2 inh: 7.0; PAFAH1B2 FP inh: 4.0; pPAFAH inh: 2.0; LYPLA1 inh: 0.1; PAFAH2 FP inh: 8.6

How did COc1ccc(S(=O)(=O)Nc2ccc3c(c2)C(=O)N([C@H](C)CO)C[C@H](C)[C@@H](CN(C)S(=O)(=O)c2ccc(F)cc2)O3)cc1 do in these assays?
PAFAH1B3 inh: 2.3; PAFAH1B2 FP inh: 29.1*; pPAFAH inh: 5.9; PAFAH2 FP inh: 0.7

What do the screens show for `Cc1cc(C)n(-c2ccc(C(=O)OCc3nnc(-c4ccccc4)o3)cc2)n1`?
PAFAH1B3 inh: 3.6; LYPLA2 inh: 3.1; PAFAH1B2 FP inh: 0.1; pPAFAH inh: 5.6; LYPLA1 inh: 0.9; PAFAH2 FP inh: 9.4

Results for Cc1csc(CNc2ncnc3ccc(-c4cccnc4)cc23)c1 ?
PAFAH1B3 inh: -4.0; PAFAH1B2 FP inh: 0.9; pPAFAH inh: 3.4; PAFAH2 FP inh: -2.6

What do the screens show for `Cc1cc([N+](=O)[O-])cc2c1NCC1CC=CC21` (stereo unspecified)?
PAFAH1B3 inh: -2.3; LYPLA2 inh: -5.4; PAFAH1B2 FP inh: 3.0; pPAFAH inh: 1.0; LYPLA1 inh: 2.4; PAFAH2 FP inh: 2.0

How did CCN(CC)S(=O)(=O)c1cccc(C(=O)N/N=C/c2ccc(O)c(O)c2O)c1 do in these assays?
PAFAH1B3 inh: 16.6; LYPLA2 inh: -9.0; PAFAH1B2 FP inh: 14.0; pPAFAH inh: 30.1*; LYPLA1 inh: -12.4; PAFAH2 FP inh: 7.7

Results for O=C(CSc1ccccn1)Nc1ccc2c(c1)C(=O)c1ccccc1C2=O ?
PAFAH1B3 inh: 1.9; LYPLA2 inh: -1.4; PAFAH1B2 FP inh: 2.9; pPAFAH inh: 16.7; LYPLA1 inh: -3.0; PAFAH2 FP inh: 12.7

What do the screens show for `CC(=O)Nc1ccc(S(=O)(=O)N2CCN(C(=O)c3ncoc3-c3ccc(C)cc3)CC2)cc1`?
PAFAH1B3 inh: 4.9; LYPLA2 inh: 0.5; PAFAH1B2 FP inh: 0.2; pPAFAH inh: -3.5; LYPLA1 inh: -3.8; PAFAH2 FP inh: 8.3

Results for Cc1nnc(SCc2c(Cl)cccc2Cl)s1 ?
PAFAH1B3 inh: -1.5; LYPLA2 inh: -1.3; PAFAH1B2 FP inh: 2.7; pPAFAH inh: 9.5; LYPLA1 inh: 0.0; PAFAH2 FP inh: 6.3

How did Cc1ccc(C(=O)CN2C(=O)C(=O)N(Cc3ccccc3)C2=O)cc1 do in these assays?
PAFAH1B3 inh: 0.2; LYPLA2 inh: 1.1; PAFAH1B2 FP inh: 26.3*; pPAFAH inh: -0.9; LYPLA1 inh: 0.3; PAFAH2 FP inh: 2.0

What do the screens show for `COc1ccc(C)cc1NC(=O)CCc1c(C)nn(-c2ccc(N3CCCCC3)nn2)c1C`?
PAFAH1B3 inh: 6.4; LYPLA2 inh: 6.1; PAFAH1B2 FP inh: 7.8; pPAFAH inh: 4.5; LYPLA1 inh: 1.9; PAFAH2 FP inh: 7.8

How did C=CCn1c(-c2cccn(Cc3ccccc3)c2=O)n[nH]c1=S do in these assays?
PAFAH1B3 inh: 2.7; LYPLA2 inh: -8.3; PAFAH1B2 FP inh: 6.6; pPAFAH inh: -0.1; LYPLA1 inh: -1.8; PAFAH2 FP inh: 5.1

How did O=C(N/N=C/c1c(O)ccc2ccccc12)c1cccc(C(F)(F)F)c1 do in these assays?
PAFAH1B3 inh: 12.8; LYPLA2 inh: 0.8; PAFAH1B2 FP inh: 11.9; pPAFAH inh: 30.2*; LYPLA1 inh: -10.8; PAFAH2 FP inh: 9.9

What do the screens show for `CCC1S/C(=N\S(=O)(=O)c2cccs2)N(C2CCCCC2)C1=O` (stereo unspecified)?
PAFAH1B3 inh: 3.9; LYPLA2 inh: -5.7; PAFAH1B2 FP inh: 25.2*; pPAFAH inh: 1.2; LYPLA1 inh: -5.7; PAFAH2 FP inh: -1.7

How did CC(C)CC(NC(=O)OC(C)(C)C)C(=O)NC(C(=O)N1CCCC1C(N)=O)C(C)C (stereo unspecified) do in these assays?
PAFAH1B3 inh: 4.7; LYPLA2 inh: 2.5; PAFAH1B2 FP inh: -0.8; pPAFAH inh: 1.9; LYPLA1 inh: 0.5; PAFAH2 FP inh: -3.6

How did Cc1cc(C)n(-c2ccc(C(=O)OCC(=O)Nc3ccc([N+](=O)[O-])cc3)cc2)n1 do in these assays?
PAFAH1B3 inh: 14.2; LYPLA2 inh: -4.1; PAFAH1B2 FP inh: 3.6; pPAFAH inh: 25.4*; LYPLA1 inh: -5.8; PAFAH2 FP inh: 26.3

How did C[C@@H]1CN([C@H](C)CO)C(=O)c2cc(NC(=O)Cc3ccccc3)ccc2O[C@H]1CN(C)Cc1ccc(Oc2ccccc2)cc1 do in these assays?
PAFAH1B3 inh: -2.9; PAFAH1B2 FP inh: -0.4; pPAFAH inh: 25.2*; PAFAH2 FP inh: 4.2

Screening data deposited in PubChem by The Scripps Research Institute Molecular Screening Center.
